The whole screen tested about 10,000 compounds, of which about 20 (0.2%) were called active. The rule behind the calls is not given here. Only a sample is shown.

The assay in a line: boosters of cytokine-driven VCAM-1 levels – imaging, high-content imaging, pooled HUVEC, TNFa stimulus (AID 457). To be noted: TNFa-induced VCAM-1 immunofluorescence imaging; concentration not given here.
`COCCNC(=O)CN1CCN(C(c2ccccc2)c2ccccc2)CC1`: the augmentation result was “inactive”.

With `Cc1ccc(CN2CCN(C(=O)C3CCC3)CC2)cc1`, the augmentation entry is “inactive”.

Regarding `Cc1cc(NC(=O)CCOc2ccccc2)no1`, the augmentation result was “inactive”.

Regarding `COc1ccc(N2C(=O)C3CCCN3C2c2ccc(F)cc2)cc1Cl` (stereo unspecified), the augmentation entry is “inactive”.

Regarding `O=c1c2cnn(-c3ccccc3)c2ncn1/N=C/c1ccncc1`, the augmentation result was “inactive”.

`COC(=O)c1[nH]c2ccc(C)cc2c1NC(=O)CN1CCN(C(=O)c2ccccc2)CC1`: the augmentation result was “inactive”.

For `CC1Cc2cc(/C(O)=C3/C(=O)C(=O)N(CCN4CCOCC4)C3c3cccc(O)c3)ccc2O1` (stereo unspecified), the augmentation result was “inactive”.

In the case of `Clc1ccc(-c2nnc3sc(-c4ccc(Br)o4)nn23)cc1`, the augmentation entry was “inactive”.

Take `CCCCN(CCCNC(=O)C1CCN(S(=O)(=O)CC)CC1)c1ccccc1`: the augmentation result was “inactive”.

Regarding `CS(=O)(=O)N(CC(=O)N1CCN(c2cccc(Cl)c2)CC1)C1CCCCC1`, the augmentation entry is “inactive”.

On to `CC1CCN(CCCNC(=O)c2coc3nc4ccccc4nc23)CC1`, for which the augmentation result is “inactive”.

On to `COc1ccc(-c2nnc(SCC#N)o2)cc1`, for which the augmentation result is “inactive”.

`O=C(CSc1nnnn1-c1ccc2c(c1)OCO2)NCc1cccs1`: the augmentation entry is “inactive”.

On to `CCOC(=O)N1CCN(C(=O)c2csc3c2CCCCC3)CC1`, for which the augmentation result was “inactive”.

Consider `Cc1cccc(-n2ncc3c(NCc4ccccn4)ncnc32)c1`, for which the augmentation result is “inactive”.

As to `CCCN(CCC)C(=O)c1c(C)[nH]c(C(=O)OCC)c1C`, the augmentation result is “inactive”.

On to `CCOC(=O)c1ccc2nc(C)c3c(c2c1)OC(C)C3` (stereo unspecified), for which the augmentation entry was “inactive”.

As for `Cc1c(NC(=O)C2CCCNC2=O)c(=O)n(-c2ccccc2)n1C` (stereo unspecified), the augmentation entry was “inactive”.

Turning to `O=C1CC(c2ccccc2)Cc2nc(N3CCc4ccccc43)ncc21` (stereo unspecified), the augmentation result was “inactive”.

For the molecule `CC(=O)N1CCN(c2ccc(S(=O)(=O)N3CCCCC3)cn2)CC1`, the augmentation result is “inactive”.

Take `COc1cc(OC)cc(-c2nc3cc(C)ccc3o2)c1`: the augmentation entry was “inactive”.

On to `CC1CN(C(=O)CSc2nnc(-c3ccc(Cl)cc3)n2C)CC(C)O1` (stereo unspecified), for which the augmentation result was “inactive”.

In the case of `CCCOc1ccccc1NC(=O)c1ccc(N)cc1`, the augmentation result is “inactive”.

Turning to `C=CCSc1ncccc1C(=O)O`, the augmentation result was “inactive”.

For the molecule `CCN(CCNC(=O)C1CCN(S(=O)(=O)CC)CC1)c1ccccc1`, the augmentation entry was “inactive”.

Take `Cc1oc2cc3c(C(=O)OCCN(C)C)c(C)oc3cc2c1C(=O)OCCN(C)C`: the augmentation entry was “inactive”.

Take `Cc1nc(CNS(=O)(=O)c2cccc(F)c2)cs1`: the augmentation result was “inactive”.

`CCN(CC)c1ccc2c(c1)CCCN2`: the augmentation result is “inactive”.

As for `Cc1onc(-c2ccccc2)c1C(=O)N1CCCSC1=Nc1ccccc1`, the augmentation result is “inactive”.

`COCCN1CCN(c2c(C)c(C)nc3cc(-c4cccc(OC)c4)nn23)CC1`: the augmentation entry was “inactive”.

In the case of `C=CCN1C(=O)C2(/C(=C(\O)c3ccc4c(c3)OCCO4)C(=O)C(=O)N2CCCOC)c2ccccc21` (stereo unspecified), the augmentation result was “inactive”.

Regarding `C=CCOc1nc(N2CCCC2)nc(N2CCCC2)n1`, the augmentation entry is “inactive”.

Turning to `O=C(c1cccc2c1C(=O)N(Cc1cccnc1)C2)N1CCN(c2ccccc2)CC1`, the augmentation entry was “inactive”.

For `Cc1nnc2ccc(N3CCC4(CC3)OCCO4)nn12`, the augmentation result is “inactive”.

For `Cc1nc(CCNS(=O)(=O)c2cccs2)cs1`, the augmentation result was “inactive”.

Regarding `CC(O)CN1C(=O)C(CC(=O)Nc2ccc(Cl)cc2)SC1=Nc1ccccc1` (stereo unspecified), the augmentation result is “inactive”.

`CCn1c(SCC(=O)C(C)(C)C)nnc1-c1cnccn1`: the augmentation entry was “inactive”.

`c1ccc(CCNc2ccc3nncn3n2)cc1`: the augmentation result was “inactive”.

Consider `O=C(NCc1nc2ccccc2[nH]1)c1ccc(Cl)c(S(=O)(=O)N2CCCC2)c1`, for which the augmentation entry was “inactive”.

As for `Cc1cccc(Nc2nc(N)nc(CN3CCC(C(N)=O)CC3)n2)c1C`, the augmentation result is “inactive”.

Consider `O=C(Nc1cccc(NC(=O)c2ccco2)c1)c1ccc2c(c1)OCO2`, for which the augmentation entry was “inactive”.

Regarding `COc1ccccc1OCCn1c(=O)sc2ccccc21`, the augmentation result was “inactive”.

Regarding `O=C(Cc1ccccc1)Nc1ccc(CN2CCOCC2)cc1`, the augmentation entry is “inactive”.

In the case of `Cc1ccc2[nH]c(=O)c3cc(C(=O)NCCN4CCN(C)CC4)sc3c2c1`, the augmentation entry was “inactive”.

With `CCOC(=O)N1CCN(C(=O)CSc2cc(C)nc3c(-c4ccccc4OC)c(C)nn23)CC1`, the augmentation result is “inactive”.

As to `COc1ccc(-c2nc(C#N)c(N3CCN(c4ccccc4)CC3)o2)cc1`, the augmentation result was “inactive”.

On to `CC(C)CNC(=O)c1ccccc1NC(=O)c1ccc(CN2CCOCC2)cc1`, for which the augmentation entry was “inactive”.

With `CCCN1CCN(CCCNC(=O)C2CCCN(c3nc4ccc(OCC)cc4s3)C2)CC1` (stereo unspecified), the augmentation entry was “inactive”.

For `CC(C)N(C(=O)N1CCC(c2nc(-c3ccncc3)no2)CC1)C(C)C`, the augmentation result was “inactive”.

`O=C(CN1C(=O)CC(c2ccco2)Sc2ccccc21)Nc1ccccc1F` (stereo unspecified): the augmentation result was “inactive”.

With `CC(O)c1c(OCc2ccccc2)ncnc1OCc1ccccc1` (stereo unspecified), the augmentation entry was “inactive”.

With `O=C(O)c1cc2c(s1)CCCC2`, the augmentation entry was “inactive”.

With `CCOC(=O)CN1CC23C=CC(O2)C(C(=O)NC2CCCC2)C3C1=O` (stereo unspecified), the augmentation result was “inactive”.

As to `CCOc1ccc2cc(C#N)c(SCC(=O)N3CCC(C)CC3)nc2c1`, the augmentation entry was “inactive”.

Regarding `CC(=O)Nc1sc2c(c1C#N)CCCCC2`, the augmentation result was “inactive”.

Consider `CCCOc1ccc(S(=O)(=O)NCCCN2CCOCC2)c2ccccc12`, for which the augmentation entry is “inactive”.

Regarding `O=C(Cn1ccc2ccccc2c1=O)Nc1ccc2c(c1)OCO2`, the augmentation result was “inactive”.

As to `CCOCCn1cnc2sc(C(=O)Nc3nc(C)c(C(=O)OCC)s3)c(C)c2c1=O`, the augmentation result was “inactive”.

For the molecule `Nc1nc2ccccc2n1C(=O)CCc1ccccc1`, the augmentation result is “inactive”.

For the molecule `Cc1sc2nc(CN3CCN(S(=O)(=O)c4cccc5nonc45)CC3)[nH]c(=O)c2c1C`, the augmentation entry was “inactive”.

Consider `O=C(CN1CCC(n2nnc3ccccc32)CC1)Nc1ccc2c(c1)CCC2`, for which the augmentation entry was “inactive”.

As to `O=C(Nc1ncc(Cc2ccccc2)s1)C1CCCO1` (stereo unspecified), the augmentation result is “inactive”.

With `O=C(Cc1c(F)cccc1Cl)Nc1ccncc1`, the augmentation result was “inactive”.

`CCCCCCc1ccc(-c2ncc(N)cn2)cc1`: the augmentation entry is “inactive”.

On to `CCc1nnc(NC(=O)CSc2nnc(-c3ccoc3C)n2CC(C)C)s1`, for which the augmentation entry was “inactive”.

With `COc1nc(C)ccc1-c1noc(-c2ccncc2)n1`, the augmentation result is “inactive”.

Take `Cc1noc(/C=C/N(C)C)c1S(=O)(=O)N1CCc2ccccc21`: the augmentation entry is “inactive”.

As for `O=C(Nc1ccc2c(c1)OCCO2)c1cnc2n(c1=O)CCS2`, the augmentation result was “inactive”.

Turning to `Cc1[nH]nc(N=CC2=C(O)CC(C)(C)CC2=O)c1-c1ccccc1`, the augmentation entry is “inactive”.

For `Cc1csc(SCCn2c(N3CCCC3)nc3c2c(=O)[nH]c(=O)n3C)n1`, the augmentation entry was “inactive”.

For the molecule `O=C(Nc1ccccc1Cl)c1c(F)c(F)c(F)c(F)c1F`, the augmentation result was “inactive”.

Consider `O=C(COc1nnnc2ccccc12)N1CCCc2ccccc21`, for which the augmentation entry is “inactive”.

Take `CC1(C)CC(=O)c2cnc(NCc3ccco3)nc2C1`: the augmentation result is “inactive”.

As to `COC(=O)C1=C(C)OC(N)=C(C#N)C1c1c(C)nn(-c2ccccc2)c1Cl` (stereo unspecified), the augmentation result was “inactive”.

Consider `CCCNC(=O)c1cc(S(=O)(=O)N2CCc3ccccc32)ccc1F`, for which the augmentation result is “inactive”.

`O=C(CSc1ncc(-c2ccc(F)cc2)[nH]1)N1CCCCC1`: the augmentation result was “inactive”.

In the case of `CC(C)OC(=O)CSc1nnc(-c2ccc(O)cc2)n1Cc1ccccc1`, the augmentation result is “inactive”.

On to `CSC1CCCCC1(O)CSc1nc2c(cc1C#N)CCCC2` (stereo unspecified), for which the augmentation entry was “inactive”.

Regarding `Cc1cc(C)cc(NC(=O)C2CCCN(c3nccc(C)n3)C2)c1` (stereo unspecified), the augmentation entry was “inactive”.

For the molecule `Cn1c(/C=N/n2cnnc2)nc2ccccc21`, the augmentation result was “inactive”.

Take `Cc1ccccc1NC(=O)C1CCN(c2cnccn2)CC1`: the augmentation entry was “inactive”.

Turning to `O=C(Nc1cccnc1)Nc1ccc(F)c(Cl)c1`, the augmentation result is “inactive”.

Consider `C(=C\c1ccccc1)/CN1CCN(Cc2ccc3c(c2)OCCO3)CC1`, for which the augmentation entry is “inactive”.

In the case of `CCOC(=O)N1CCN(CCC(=O)c2ccc(Cl)cc2)CC1`, the augmentation result was “inactive”.

`CCOC(=O)CSc1nc2ccccc2n1CC(=O)N1CCN(c2ccccc2)CC1`: the augmentation result was “inactive”.

With `COc1ccccc1C(=O)NCC(=O)Nc1ccccc1`, the augmentation entry is “inactive”.

On to `CCC(C)(C)NC(=O)CN(C(=O)c1snc(C(N)=O)c1N)c1ccc2c(c1)OCO2`, for which the augmentation entry is “inactive”.

`COC(=O)c1ccccc1NC(=O)C1CC(=O)N(c2ccc(F)cc2)C1` (stereo unspecified): the augmentation entry was “inactive”.

Turning to `Cc1cc(Cl)c(S(=O)(=O)N2CCN(c3ccc(F)cc3)CC2)cc1OCC(N)=O`, the augmentation entry was “inactive”.

Regarding `Cc1ccc(-n2nnnc2SCC(=O)N2CCN(C(=O)c3ccco3)CC2)c(C)c1`, the augmentation entry was “inactive”.

On to `O=S(CC(O)COCc1ccc(Cl)cc1)c1ccccn1` (stereo unspecified), for which the augmentation entry is “inactive”.

For the origin of these results see PubChem BioAssay AID457 (Sanford-Burnham Center for Chemical Genomics, 2006).
